Hit rate of the full screen: of about 220,000 compounds, about 2,000 (0.91%) were called active. Roughly 2% stayed inconclusive and do not appear here. No stated cut-off is given here; in the data, inconclusive means inhibition above about 80% without an active follow-up result; inactive means below that; test concentration not stated here. Not all results are given here. Potency and affinity values are given separately.
Assay: M. tuberculosis H37Rv growth inhibitors, H37Rv strain (AID 1626);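 further: bacteria incubated seven days before Alamar blue readout; 0% = bacteria only wells and 100% = bacteria with antibiotic wells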
Conditions: hits give high values, concentration not given here
In the case of `Cc1ccc(C2=NC3(CCCCCC3)NC2=S)cc1`, the inhibition is reported as 7.91% (inactive). In the case of `Cc1ccc(Cl)cc1-c1ccc(C=Nc2ccc(N3CCOCC3)cc2)o1`, the inhibition is reported as 9.51% (inactive). In the case of `Clc1cccc(-c2ccc(C=Nc3ccc(N4CCOCC4)cc3)o2)c1`, the inhibition is reported as 32.1% (inactive). With `COc1cccc(CN2CCCCC2C(=O)O)c1` (configuration not stated) the inhibition was -3.4% (inactive). With `Clc1cccc(-c2nc(NCCCN3CCOCC3)c3ccccc3n2)c1` the inhibition was 15% (inactive). In the case of `Clc1ccc(-c2nc(NCCN3CCOCC3)c3ccccc3n2)cc1`, the inhibition is reported as 11.1% (inactive). With `COc1ccc(-c2nn(-c3ccccc3C)cc2CNC(C)c2cn(C)nc2C)cc1F` (configuration not stated) the inhibition was -2.3% (inactive). With `COc1ccc(NC(=O)CSc2nnc(Cn3c(=O)sc4ccccc43)n2C)cc1OC` the inhibition was -2.38% (inactive). With `CCOC(=O)c1sc2nc(C)n(N)c(=O)c2c1C` the inhibition was 3.43% (inactive). For `CCOC(=O)c1sc2nc(Cc3ccc(Cl)cc3)[nH]c(=S)c2c1C`, the inhibition was 62.6% (inactive). With `CCC(=NCc1ccc2c(c1)OCO2)c1c(O)n(C)c(=O)n(C)c1=O` the inhibition was -0.05% (inactive). For `Clc1cccc(Cl)c1/C=N/Nc1c(Cl)cncc1Cl`, the inhibition was -5.97% (inactive). For `COc1ccc(/C=C2\C(=O)c3ccccc3OC2c2ccccc2)cc1` (configuration not stated), the inhibition was 0.26% (inactive). For `O=C(N/N=C/c1ccc[nH]1)c1ccccc1O`, the inhibition was -6.87% (inactive). With `Cc1ccc(N=Cc2ccc[nH]2)c(O)c1` the inhibition was -2.8% (inactive). In the case of `Cc1ccc(CCSc2ccc(F)cc2)cn1`, the inhibition is reported as 0.68% (inactive). In the case of `O=C(O)CCc1ccc(-c2ccc(Cl)cc2)o1`, the inhibition is reported as 62.7% (inactive). In the case of `CN1CCN(Cc2ccc(-c3ccc(Cl)cc3)o2)CC1`, the inhibition is reported as 4.34% (inactive). In the case of `O=C(COCC(=O)N1CCOCC1)N1CCOCC1`, the inhibition is reported as -0.86% (inactive). For `COc1ccc(OC)c(-n2nnnc2SCC(=O)Nc2nc(C)c(C)s2)c1`, the inhibition was -6.27% (inactive). For `COc1ccc(C(=O)Nc2ccccc2Cc2ccccc2)c(OC)c1`, the inhibition was 12.6% (inactive). For `C=CCOC(=O)c1ccc(-n2cnc(C)n2)nc1`, the inhibition was 34.4% (inactive). For `CCOCCOC(=O)c1ccc(-n2cnc(C)n2)nc1`, the inhibition was 1.52% (inactive). With `CC(C)CN1CCN(Cc2ccc(Oc3ncccn3)cc2)CC1CCO` (configuration not stated) the inhibition was -12.7% (inactive). In the case of `O=C(Nc1ccc2oc(-c3cccnc3)nc2c1)c1ccc(Br)o1`, the inhibition is reported as -4.68% (inactive). In the case of `Cc1ccc(CNC(=O)c2ccc(Br)o2)cc1`, the inhibition is reported as 6.85% (inactive). In the case of `O=C(Nc1ccc2oc(-c3cccnc3)nc2c1)c1ccco1`, the inhibition is reported as -0.84% (inactive). For `Cc1cccc(NC(=O)COC(=O)c2ccc([N+](=O)[O-])o2)c1C`, the inhibition was -1.87% (inactive). For `Cc1ccccc1NC(=O)c1ccc([N+](=O)[O-])o1`, the inhibition was -5.26% (inactive). For `O=C(Nc1cccc(NC(=O)c2cccs2)c1)c1ccco1`, the inhibition was -1.16% (inactive). In the case of `COc1cc(NC(=O)c2ccc([N+](=O)[O-])o2)ccc1NC(=O)c1cccs1`, the inhibition is reported as 11.9% (inactive). For `O=C(NCc1cccnc1)c1ccc([N+](=O)[O-])o1`, the inhibition was 9.87% (inactive). For `O=C(NCCCN1CCOCC1)C(C(=O)NCCCN1CCOCC1)c1ncc(C(F)(F)F)cc1Cl`, the inhibition was -6.54% (inactive). For `O=C1CC(C(=O)O)S/C(=N\N=C\c2ccc(Br)cc2)N1` (configuration not stated), the inhibition was -6.35% (inactive). For `COc1cccc(OC)c1C(=O)NNC(=O)c1ccc(F)cc1`, the inhibition was -2.49% (inactive). In the case of `COc1ccccc1CN1C[C@@H]2C[C@@H](c3cccc(C)c3)N3CCC[C@@]23C1=O`, the inhibition is reported as 4.89% (inactive). For `CCN(CC)S(=O)(=O)c1ccc(N/N=C(\C)c2ccc3c(c2)OCO3)c([N+](=O)[O-])c1`, the inhibition was 2.18% (inactive). With `NC(=O)N/N=C/c1coc2ccc(O)cc2c1=O` the inhibition was -3.42% (inactive). With `O=C(Nc1ncccn1)c1ccc([N+](=O)[O-])o1` the inhibition was 0.82% (inactive). In the case of `Cc1ccnc(NC(=O)c2ccc([N+](=O)[O-])o2)c1`, the inhibition is reported as 5.02% (inactive). For `Cc1cccc(NC(=O)c2ccc([N+](=O)[O-])o2)n1`, the inhibition was 3.18% (inactive). In the case of `Cc1cc(C)nc(NC(=O)c2ccc([N+](=O)[O-])o2)n1`, the inhibition is reported as -5.31% (inactive). With `Cc1cccnc1NC(=O)c1ccc([N+](=O)[O-])o1` the inhibition was 2.32% (inactive). For `NS(=O)(=O)c1ccc(O)c(NC(=O)c2ccc([N+](=O)[O-])o2)c1`, the inhibition was -1.93% (inactive). In the case of `C=CCNC(=O)c1ccc2c(c1)S(=O)(=O)c1ccccc1C2=O`, the inhibition is reported as -9.32% (inactive). With `COc1cc(C(=O)N2CCN(c3ccccc3)CC2)c([N+](=O)[O-])cc1OC` the inhibition was 3.88% (inactive). For `CN(C)c1ccc(CC(=O)c2nc3ccccc3s2)cc1`, the inhibition was -5.99% (inactive). In the case of `CCCSc1nnc(NC(=O)Nc2ccc(F)cc2)s1`, the inhibition is reported as 17% (inactive). In the case of `O=C(NCC1CCCN(Cc2cccc(C(F)(F)F)c2)C1)c1ccc(F)cc1` (configuration not stated), the inhibition is reported as -2.43% (inactive). In the case of `Cn1cc(/C=C(\C#N)C(=O)Nc2ncc(Cc3ccc(Cl)cc3)s2)c2ccccc21`, the inhibition is reported as 1.97% (inactive). For `Cn1cc(/C=C(\C#N)C(=O)Nc2ncc(Cc3cccc(Cl)c3)s2)c2ccccc21`, the inhibition was 4.07% (inactive). In the case of `COC(C/C=C/[C@H](O)[C@H](C)OCc1ccccc1)OC`, the inhibition is reported as -0.67% (inactive). For `O=[N+]([O-])c1ccc(N=Nc2ccc(O)cc2O)cc1`, the inhibition was 5.58% (inactive). For `O=c1[nH]c(O)c(N=Nc2ccc([N+](=O)[O-])cc2)c(=O)[nH]1`, the inhibition was -0.55% (inactive). With `COC(=O)CCC(=O)N1CCc2cc(S(=O)(=O)N3CCN(c4ccccc4Cl)CC3)ccc21` the inhibition was 3.32% (inactive). With `CN(C)c1ccc(C(=S)N2CCCCC2)cc1Br` the inhibition was 6.15% (inactive). With `Cc1cccc(N=c2c([N+](=O)[O-])nn(-c3ccc(Cl)cc3)n2O)c1` the inhibition was 36.6% (inactive). With `Cc1ccc(CN=c2c([N+](=O)[O-])nn(-c3cccc(C)c3)n2O)cc1` the inhibition was -1.44% (inactive). With `O=[N+]([O-])c1nn(-c2cccc(Cl)c2)n(O)c1=NCc1cccnc1` the inhibition was 6.16% (inactive). For `Cc1cc(C)cc(N=c2c([N+](=O)[O-])nn(-c3ccc(Cl)cc3)n2O)c1`, the inhibition was 48.3% (inactive). With `O=C(CCC1CCCN(Cc2ccc3c(c2)OCCO3)C1)NCc1ccccc1F` (configuration not stated) the inhibition was -11.3% (inactive). In the case of `CCCNC(=O)NC(=O)CSc1ccc2c(c1)OCCO2`, the inhibition is reported as 5.15% (inactive).

Reference: PubChem BioAssay AID1626 (SRMLSC, 2009)
